Rows were chosen to be rich in hits. Some 3.7% of all compounds tested hit in one or more screens of this group.
miR-21 reporter: qHTS Assay for Modulators of miRNAs and/orActivators of miR-21; 340,000 tested, under 10 active; HeLa miR-21 FLuc reporter, luciferase, 48 h; Potency, µM (highest dose often 38.3 µM), without a hit: at the highest dose activity change, positive = activation, hits mostly activators;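 also: % of control where 0% means no effect; miR-21 action dims this reporter so a rising signal means less miR-21 action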
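HeLa cells endogenously expressing miR-21, stably carrying CMV-driven firefly luciferase with a downstream miR-21 binding site, 2000 cells/well. Titrations up to approximately 40 uM, 48 hours; luciferase luminescence read.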
Nrf2 activator: qHTS of Nrf2 Activators. Potency, µM (doses to about 46.1 µM), for inactives: at the top dose activation, most hits filed as activators. AREc32 ARE-luciferase reporter (MCF7-derived line), luminescence, 24 h. 410,000 compounds, 0.31% hits; also: potency is read from the fitted curve at half-maximal effect; % of control where 0% means no effect; nearly all actives have a fitted effect of over 65% in size
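Cells of the AREc32 ARE-luciferase line are plated in OPTI-MEM containing 5% FBS and left overnight at 37 deg C. Compounds are pinned in, incubation continues 24 hr, and firefly luciferase signal is then measured.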
Nrf2 block: Nrf2 qHTS screen for inhibitors; Potency, µM (top dose mostly 46 µM), without a hit: at the top dose activity change, negative = inhibition, actives largely listed as inhibitors; AID 504444, 2011; A549 ARE-Fluc reporter, luciferase luminescence, 18-24 h; 360,000 compounds, 2.1% hits; also: potency is read from the fitted curve at half-maximal effect; % is scaled to controls: 0 for no effect and ±100 for the full control effect; nearly all actives have a fitted effect of over 60% in size
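Nrf2 activity is the BugLite luminescence, read 15 min after reagent at room temperature, following CellTiter-Fluor cytotoxicity readout (30 min, 37C). Compound titrations were applied for 18-24 h to 5000 A549 ARE_Fluc cells/well in 5% FBS OPTI-MEM.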
TCR activator: Activators of T cell receptors: qHTS campaign | AID 504894, 2011 | Potency, µM (highest dose often 9.22 µM), without a hit: at the highest dose activation of IL-2 secretion, most hits filed as activators | 330,000 tested, under 10 active | primary human leukocytes, anti-CD3, IL-2 HTRF, 48 h; also: % of control where 0% means no effect
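Human primary leukocytes + a-CD3 beads + cpd, 48 hr; IL-2 in supernatant by HTRF (ex 320nm / em 665nm). No co-stimulatory signal supplied.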
ClpP mod: qHTS Assay for Activators of ClpP | 340,000 compounds, 1.9% hits | purified B. subtilis ClpP, FRET peptide cleavage, 20 min | AID 651965, 2013 | Potency, µM (titrated, usually from 57.5 µM), inactives show top-dose activity change, negative = active; active = well fitted falling curve with a large enough effect; inconclusive = small, poorly fitted or top-dose-only effect; inactive = no such curve, though single readings can be large or run the other way; also: potency is read from the fitted curve at half-maximal effect; the source files actives as falling curves though it sought activators and does not explain the sign; nearly all actives have a fitted effect of over 65% in size
Target sequence (P80244 whole entry, looked up): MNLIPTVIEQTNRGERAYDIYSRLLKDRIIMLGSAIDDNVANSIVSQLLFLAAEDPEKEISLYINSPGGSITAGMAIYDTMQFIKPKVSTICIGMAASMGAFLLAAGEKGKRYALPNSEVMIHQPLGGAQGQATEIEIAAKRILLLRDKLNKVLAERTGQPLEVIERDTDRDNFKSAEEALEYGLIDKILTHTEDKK
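Buffer: 100 mM Tris/HCl pH8, 100 mM KCl, 0.05% low protease BSA, 2.5% glycerol, 0.01% Tween-20. ClpP 10 microg/mL final; 20 min RT; delta FRET normalized to ADEP and DMSO controls.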
A549 tox: Nrf2 qHTS screen for inhibitors: counterscreen for cytotoxicity; 390,000 compounds, 0.16% hits; Potency, µM (top dose mostly 46 µM), inactives show top-dose activity change, negative = cytotoxicity, hits mostly inhibitors; A549 ARE-Fluc cells, CellTiter-Fluor viability, 18-24 h; AID 504648, 2011; also: potency is read from the fitted curve at half-maximal effect; % is scaled to controls: 0 for no effect and ±100 for the full control effect
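A549 ARE_Fluc cells in 5% FBS OPTI-MEM were exposed to compounds in concentration-response for 18-24 h at 37 deg C. Viability was read by CellTiter-Fluor fluorescence (Ex 405/Em 525) after 30 min, before the luciferase read.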
* = called active by the depositor; ? = inconclusive; nt = not tested or not shown; ! = a repeat was not active; [ ] = remark or other dose. Unless noted, calls follow the shape of the dose curve; as a rule, active = well fitted curve in the direction sought with a large enough effect; inconclusive = small, poorly fitted or top-dose-only effect, or another doubt; inactive = no such curve, though single readings can be large; an effect the other way counts as inactive or inconclusive.

SMILES	miR-21 reporter	Nrf2 activator	Nrf2 block	TCR activator	ClpP mod	A549 tox
COc1cccc(N=Nc2ccc(O)c3ncccc23)c1	-11%	11µM*	?	1%	nt	?
C=CCNc1nnc(-c2cccc3ccccc23)o1	nt	nt	7%	nt	nt	3%
Cc1c(NC(=O)COC(=O)c2ccc(Cl)nc2)c(=O)n(-c2ccccc2)n1C	nt	0%	-1%	-3%	nt	1%
CC(C)N(c1ccc(C=O)cc1)C(C)C	nt	nt	nt	nt	-2%	nt
COc1ccc(-c2ocnc2C(=O)Nc2ccccc2N2CCCCC2)cc1	-13%	1%	-21%	1%	32µM*	13%
Cc1cc(C)c(S(=O)(=O)NCCc2ccncc2)c(C)c1	-10%	0%	-28%	-3%	-2%	-3%
Nc1ccc(-c2nc3ccc(C(=O)O)cc3s2)cc1	21%	-3%	?	4%[46.1 µM]	-51%	18%
O=C(O)c1cc2cc(OCc3ccccc3)ccc2[nH]1	-19%	0%	23%	-6%	28µM*	-6%
O=C(CC1SC(N2CCCC2)=NC1=O)Nc1ccc(C(=O)N2CCN(c3cccc(Cl)c3)CC2)cc1 (configuration not stated)	nt	0%	21µM*	-1%	32µM*	?
CCc1nc(N(CC)CC)c2oc3ccccc3c2n1	2%	-1%	0%	-2%	-8%	3%
COC(=O)[C@]1(C)CCC[C@@]2(C)C3CC[C@@]4(C)C[C@]3(CCC21)CC(=O)N4Cc1ccc(OC)cc1 (some centres not stated)	nt	0%	15µM*	2%	0%	-7%
O=C(Nc1ccn(Cc2ccccc2F)n1)c1ccc(COc2ccc(Br)cc2)cc1	12%	-1%	6.5µM*	-1%	-16%	?
COc1ccc(-c2cc(=O)n(-c3ccc([N+](=O)[O-])cc3)[nH]2)cc1	-20%	7%	3%	5%[46.1 µM]	28µM*	?
O=C1N=c2ccccc2=C1c1c(O)[nH]c2c(C(F)(F)F)cccc12	-1%	8%	-13%	-6%	14%	0%
O=S(=O)(c1cc(C(F)(F)F)ccc1Cl)N1CCCCCC1	-5%	0%	-2%	-4%	0%	-5%
CC1=CC(C)(C)Nc2ccc(C)cc21	-1%	0%	-4%	nt	32µM*	-8%[1.84 µM]
COc1ccc(C2Nc3ccccc3C(=O)N2Cc2cccc(C(F)(F)F)c2)cc1COc1ccc(NC(C)=O)cc1 (configuration not stated)	nt	nt	?	nt	nt	-15%
Cc1ccccc1CN1c2ccccc2-c2nc(SCC(=O)NCc3ccccc3)ncc2S1(=O)=O	-3%	0%	10%	nt	32µM*	10%
CC(C)Cc1[nH]c(=O)c(C#N)c2c1COC(C)(C)C2	-4%	-1%	3%	-5%	?	6%
COc1ccccc1CCN1COc2c(cc3c(C)c(C)c(=O)oc3c2C)C1	0%	11%	?	nt	4%	4%
CC1(C)Cc2nc3sc4c(N(CCO)CCO)ncnc4c3cc2CO1	-34%	0%	22%	2%	14µM*	-1%
O=C(NCc1cccnc1)c1nn(-c2ccc(Cl)cc2)nc1CO	6%	1%	-26%	nt	28µM*	-1%
CC(C)CNC(=O)COc1ccc2c3c(c(=O)oc2c1)CCC3	-4%	0%	?	-4%	25µM*	-1%
CCCCCCCCCCn1c2c(c(=N)c3c1CCC3)CCC2	?	-5%	?	-4%	-1%	?
COCCCN1C(=O)c2ccc(C(=O)OCC(=O)N(CCC#N)c3cc(C)cc(C)c3)cc2C1=O	nt	0%	17%	-7%	-1%	0%
SMILES	miR-21 reporter	Nrf2 activator	Nrf2 block	TCR activator	ClpP mod	A549 tox
Cc1cccc(N2CCN(CC(=O)Nc3ccc(S(=O)(=O)N4CCOCC4)cc3)CC2)c1C	22%	0%	16µM*	5%	1%	-14%
Nc1nnc(-c2cc3ccccc3oc2=O)s1	-52%	4%	nt	-9%	25µM*	3%
COc1ccc(N2CCN(C(=O)CSc3ncnc4c3cnn4-c3ccccc3C)CC2)cc1	0%	-1%	1%	1%	0%	-3%
O=C(NN=Cc1ccc(N2CCOCC2)s1)c1ccc([N+](=O)[O-])cc1	nt	1%	?	3%	0%	?
CN(Cc1ccc(F)cc1)C(=O)c1cccc(S(=O)(=O)NCc2ccccc2)c1	nt	4%	?	-3%	nt	-1%
CCOC(=O)COc1ccc2c(c1)C(=O)CC(C)(c1cccnc1)O2 (configuration not stated)	1%	0%	?	-2%	28µM*	2%
COC(=O)CSc1ccc(C#N)c(SCC(=O)OC)c1	4%	-1%	11%	-2%	14µM*	-2%
O=C(/C=C/c1ccccc1)NC(NC(=S)Nc1ccc(C(=O)O)cc1)C(Cl)(Cl)Cl (configuration not stated)	-12%	-1%	10%	-5%[46.1 µM]	0%	-6%
CC1(C)CC(=O)C2=C(C1)Oc1nc3ccccc3cc1C2C(C#N)C#N (configuration not stated)	0%	7.1µM*	?	6%	-4%	?
CSc1cccc(NC(=O)Cn2ncn3c(cc4ccccc43)c2=O)c1	-1%	5%	-5%	nt	-23%	-6%
Cn1nc(-c2ccccc2F)c2cc(C(=O)Nc3ccc4c(c3)OCCO4)sc21	6%	6%	15µM*	5%	?	?
CS(=O)(=O)N1CCN(c2nc(-c3cccs3)nc3ccccc23)CC1	nt	nt	?	nt	-7%	-5%
CN=C(Nc1cccnc1)c1ccccc1	1%	-2%	7%	15%	-5%	0%
CCc1c(C)nc2ncnn2c1N1CCCC(C(=O)NCc2cccs2)C1 (configuration not stated)	-5%	0%	?	1%	0%	-7%
